Consider 64 molecules from PubChem BioAssay AID2315 (National Center for Advancing Translational Sciences (NCATS), 2010).

Broadly, the inhibition is the change of the read-out against control, counted positive when it falls.

The whole screen tested about 290,000 compounds, of which about 27,000 (9.3%) were called active. Rule as the data show it: active = inhibition mostly above about 28% (no sharp cut-off); inactive = mostly below about 43%. Many of the other results were omitted from the sample, so actives are more common in it than they were.

A short description of this experiment: A qHTS for Small Molecule Inhibitors of Shiga Toxin. Also: 0% is about no effect. Particulars: Vero cells, Shiga toxin protein synthesis inhibition reporter; at 38.7 µM, active compounds read high.
Take `O=C(CCc1nnc(CCCCc2ccccc2)o1)NC(c1cccnc1)C(F)(F)F` (centres undefined): the inhibition is -12.1% (inactive). `COc1ccc(C(=O)NCCSc2ccccc2C)cc1`: the inhibition was 47.6% (active). As for `COc1nc(-c2ccc(Cl)cc2)ccc1-c1noc(-c2cccs2)n1`, the figure is -10.5% (inactive). As for `COc1ccc(N(CC(=O)Nc2ccc(F)c(F)c2)S(=O)(=O)c2c(C)[nH]c(=O)[nH]c2=O)cc1`, the figure is -5.76% (inactive); as for `COc1ccc(CN2CCc3nc(Nc4ccccc4)ncc3C2)c(OC)c1OC`, 3.91% (inactive); as for `C=CCOc1ccc(C(=O)Nc2ccccc2C(=O)N2CCCC2)cc1`, 13.9% (inactive). As for `O=S(=O)(Nc1cccc2cccnc12)c1cccc2cccnc12`, the figure is -6.53% (inactive); as for `Cc1nonc1C1CCCN1C(=O)c1cc(COc2cccc(C(F)(F)F)c2)on1` (centres undefined), 23.7% (inactive); as for `CN1CCNC(=O)C1CC(=O)NCCC1=CCCCC1` (centres undefined), -5.56% (inactive). `CC(C)CC(=O)NC(=S)NCc1ccccc1`: the inhibition was -1.98% (inactive). As for `COc1ccc(C(=O)NC2CCN(C(=S)Nc3ccccc3)CC2)cc1`, the figure is -2.02% (inactive); as for `CCN(CC)c1ccc(NC(=O)CCc2nnc3ccc(N4CCCCC4)nn23)c(C)c1`, -1.98% (inactive). As for `COC(=O)Cc1[nH]n(-c2nc3ccccc3s2)c(=O)c1C(C)=Nc1ccc(OC)cc1`, the inhibition was 38.9% (inactive). For `O=C(CSc1ccccc1)Nc1ccc(C(=O)Nc2cccc(O)c2)cc1` the value was 65.7% (active); for `C=C1CCN(Cc2ccc(OC)cc2)S(=O)(=O)c2ccccc21`, -5.84% (inactive); for `CCCCCCC(=O)N(O)C1CC(=O)N(c2ccccc2)C1=O` (centres undefined), -2.28% (inactive).

As to `CC(=O)Nc1ccc(Nc2c3ccccc3nc3ccccc23)cc1`, the inhibition was -31.9% (inactive). Regarding `COc1ccc(C(=O)CSc2nnnn2C)c(OC)c1`, the inhibition was 32.4% (inactive).

In the case of `O=C(Nc1ccccc1C(F)(F)F)c1cc(-c2ccc(O)cc2)on1`, the inhibition was 54.9% (active). For `CSc1ncc(Cl)c(C(=O)Nc2cc(C)ccc2C)n1` the value was -0.876% (inactive); for `COc1ccc(S(=O)(=O)n2cnc3ccccc32)c(C)c1`, -9.95% (inactive); for `CCCn1nnnc1NCc1ccc(OC)cc1`, -12.1% (inactive). As for `COc1ccc2occ(C(=O)c3ccc(N=C(C)N(C)C)cc3)c2c1`, the figure is 62% (active). As for `O=C(Nc1ccc(Cl)c(Cl)c1)c1ccccc1NC(=O)C1CC=CCC1C(=O)O` (centres undefined), the figure is 59.4% (active); as for `COc1ccc(C(=O)O)cc1S(=O)(=O)NCc1cccnc1`, 2.47% (inactive); as for `CCOc1ccc(S(=O)(=O)N2CCN=C2Cc2ccccc2)cc1C`, -2.53% (inactive). As for `COc1cccc(NC(=O)Cn2c3ccc(F)cc3c3nc4n(c(=O)c32)CCS4)c1`, the inhibition was -1.58% (inactive).

`CCC1(CC)NC(=O)N(CC(=O)OCC(=O)NC(=O)c2ccccc2)C1=O`: the inhibition was 19.1% (inactive). As for `CN1C(=O)[C@H]2[C@@H](C3CC3)N3C(=O)CN(Cc4ccccc4)C(=O)[C@@]3(C)[C@H]2C1=O`, the figure is 1.87% (inactive); as for `CCOC(=O)CSc1nnc(-c2ccncc2)o1`, -2.72% (inactive).

For the molecule `O=C(Nc1ccc(S(=O)(=O)Nc2ccccn2)cc1)c1ccccc1`, the inhibition was -16.3% (inactive). Turning to `Cc1ccc2nc(-c3ccncc3)cc(C(=O)Nc3ccc4c(c3)OCCO4)c2c1`, the inhibition is 9.13% (inactive). As for `CCN(CC)c1ccc2c(Nc3ccccc3)c(C=O)c(=O)oc2c1`, the figure is 29.5% (inactive); as for `O=C(CCn1c(SCC(=O)c2ccccc2)nc2ccccc2c1=O)NCc1ccc(F)cc1`, -27.4% (inactive); as for `S=C(NCCc1ccccc1)Nc1ccccc1`, 57.4% (active). For `Cc1ccc(NC(=S)N/N=C2/CCCc3c(C)cc(C)cc32)cc1`, the inhibition is -4.99% (inactive). Consider `Cc1ccc(NC(=O)c2oc(=O)c3ccccc3c2-c2ccccc2)c(C)c1`, for which the inhibition was -10.4% (inactive). As for `CCc1ccc(NC(=O)C(=O)N/N=C(\C)CC(=O)NCCOC)cc1`, the figure is 63.4% (active). As for `O=C(C(=O)N1CCc2ccccc2C1)c1c[nH]c2ccccc12`, the figure is 25.1% (inactive); as for `O=C(N/N=C/c1c[nH]c2ccccc12)c1cc2ccccc2o1`, 51.6% (active); as for `COc1cc(NC(=O)C2=CC(c3ccco3)=NS(=O)(=O)N2C)cc(OC)c1OC`, -2.22% (inactive). Take `O=C(Nc1ccc(S(=O)(=O)Nc2nccs2)cc1)c1cccc(S(=O)(=O)N2CCOCC2)c1`: the inhibition was -3.68% (inactive). As for `CC(C)c1nc(CNC(=O)CC2C(=O)NCCN2Cc2cccc(F)c2F)cs1` (centres undefined), the figure is -5.01% (inactive); as for `CC1C(=O)C(C)C(c2ccc(O)cc2)NC1c1ccc(O)cc1` (centres undefined), -9.62% (inactive).

As to `CC(=O)Oc1cccc(C(=O)Nc2ccccc2NC(=O)c2cccc(OC(C)=O)c2)c1`, the inhibition was -7.51% (inactive). As for `CCOC(=O)C1CCN(C(=O)COc2cccc3ccccc23)CC1`, the figure is 34.7% (active); as for `Fc1ccc(/C=N/n2c(COc3ccccc3)n[nH]c2=S)cc1`, -5.88% (inactive); as for `CC1CN(S(=O)(=O)c2cccc(C(F)(F)F)c2)CN1C(=O)N1CCOCC1` (centres undefined), 29.9% (inactive). For `CCc1ccccc1NC(=O)CSc1nnc(-c2ccncc2)o1` the value was 6.43% (inactive); for `NC(=O)CC(NC(=O)Cc1ccc(Br)cc1)c1ccc(NC2CC3CCC2C3)c([N+](=O)[O-])c1` (centres undefined), 60% (inactive). For `COCCCNC(=S)NC(=O)c1ccc([N+](=O)[O-])cc1` the value was 34% (active); for `COc1ccc(CNC(=O)C2CC(c3ccc(C(F)(F)F)cc3)=NO2)cc1` (centres undefined), -4.35% (inactive).

As for `Cn1c(=NC(=O)C2CC2)sc2cc(F)cc(F)c21`, the inhibition was -1.62% (inactive). As for `CC(=O)Oc1cc2c(C(=O)NCCN3CCOCC3)c(C)oc2c2ccccc12`, the figure is 44.7% (active); as for `COc1ccc(CNC(=O)C(=O)NCC2OCCN2C(=O)c2ccc(OC)cc2)cc1` (centres undefined), -30.4% (inactive); as for `O=C(NCc1nnc(SCC(=O)N2CCCCCC2)o1)c1ccc(F)cc1`, -3.11% (inactive). For `Cc1cccc(N(C(=O)c2sc(C)nc2C)C(C(=O)NCC2CCCO2)c2ccccc2)c1` (centres undefined) the value was -10.3% (inactive); for `COc1ccccc1-n1cnc2cc(NS(=O)(=O)c3ccccc3)ccc21`, 60.3% (active); for `Cc1cccc(OCC(=O)NC2CC(C)(C)NC(C)(C)C2)c1`, 1.98% (inactive). For `CN(C)c1ccc(S(=O)(=O)NCC(=O)NCC2CCCCC2)cc1[N+](=O)[O-]` the value was 3.92% (inactive). Consider `O=c1c2cc(Br)ccc2nc(-c2cccc(Cl)c2)n1O`, for which the inhibition is 0.78% (inactive). For `Cc1ccc2c(CSc3nncs3)cc(=O)oc2c1` the value was 120% (active). For `COC(=O)c1cnc(Nc2cc(C)ccc2OC)c2ccccc12` the value was -8.41% (inactive).

In the case of `O=C(COc1ccc(S(=O)(=O)N2CCOCC2)cc1Cl)N1CCOCC1`, the inhibition was -5.97% (inactive).
